# TGFb SMAD3 inh = blocks TGF-b signaling. HepG2 CAGA-GFP TGF-b/SMAD3 reporter, GFP fluorescence, 18 h; TGF-beta stimulated, 500 pg/mL final. Potency, µM (series often up to 46.1 µM), usual class: inhibitors. 410,000 tested, 1.2% active; also: nearly all actives have a fitted effect of over 65% in size
#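 HEPG2 CAGA-GFP cells (1000/well, DMEM with 1% FBS) were pre-incubated 2 h at 37 degrees C, given compound by pin tool, then stimulated with TGF-beta at 500 pg/mL final for 18 h before per-cell GFP fluorescence imaging.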
# HepG2 viability = kills HepG2 cells in TGF-b inhibitor counter-screen. HepG2 CAGA-GFP viability, ATP luminescence, 18 h. Potency, µM (top dose mostly 46.1 µM), actives largely listed as cytotoxic. 410,000 tested, 0.76% active
#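 HepG2 CAGA-GFP cells (1000/well, DMEM with 1% FBS) received compound, then TGF-beta at 500 pg/mL final, and were incubated 18 hours at 37 degrees C. Viability was read by CellTiter-Glo luminescence. Media-only wells were set as complete cell-killing and DMSO as no toxicity.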
# DT40 TDP1 CPT = growth inhibition of DT40 Tdp1-/-;hTDP1 cells with camptothecin (screen for TDP1 inhibitors) | Potency, µM (doses to about 46.2 µM), usual class: inhibitors | chicken DT40 Tdp1-/-;hTDP1 cells + 20 nM CPT, ATP luminescence, 48 h | AID 686979 | 420,000 tested, 12% active; also: nearly all actives have a fitted effect of over 55% in size
#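 Chicken DT40 Tdp1-/- cells complemented with human TDP1, 400 cells/well, exposed to compounds plus 20 nM camptothecin for at least 48 h at 37 C; viability read as ATP content by CellTiter-Glo luminescence.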
# TDP1 block = inhibitors of human tyrosyl-DNA phosphodiesterase TDP1; Q9NUW8; recombinant TDP1, AlphaScreen DNA substrate cleavage; Potency, µM (top dose mostly 130 µM), hits mostly inhibitors; 350,000 tested, 0.28% active; AID 485290; also: nearly all actives have a fitted effect of over 40% in size
# Target sequence (Q9NUW8 whole entry, looked up): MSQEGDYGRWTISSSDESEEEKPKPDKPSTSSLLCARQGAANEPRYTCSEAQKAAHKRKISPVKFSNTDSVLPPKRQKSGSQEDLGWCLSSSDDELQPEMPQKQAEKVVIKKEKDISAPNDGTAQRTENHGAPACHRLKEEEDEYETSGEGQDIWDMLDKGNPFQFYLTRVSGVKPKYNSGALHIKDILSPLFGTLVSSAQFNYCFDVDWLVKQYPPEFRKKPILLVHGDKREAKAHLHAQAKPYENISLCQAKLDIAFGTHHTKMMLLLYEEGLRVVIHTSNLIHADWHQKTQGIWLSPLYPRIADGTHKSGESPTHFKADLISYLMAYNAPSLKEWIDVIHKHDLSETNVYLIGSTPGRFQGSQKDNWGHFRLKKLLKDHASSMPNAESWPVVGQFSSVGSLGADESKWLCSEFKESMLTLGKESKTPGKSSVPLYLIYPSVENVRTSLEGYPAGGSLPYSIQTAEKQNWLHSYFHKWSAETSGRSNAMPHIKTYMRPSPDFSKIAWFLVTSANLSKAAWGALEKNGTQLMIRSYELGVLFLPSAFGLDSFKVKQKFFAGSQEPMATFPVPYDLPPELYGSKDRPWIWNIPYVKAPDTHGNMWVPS
#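 Recombinant E. coli-expressed Tdp1 (1 nM) preincubated with compound 15 min at RT, then 5'-biotin/3'-phosphotyrosine-FITC DNA substrate (15 nM) added for 5 min. AlphaScreen beads (10 ug/ml) added, 10 min RT; tyrosine-FITC cleavage read as signal loss.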
# DT40 TDP1 no CPT = qHTS for Inhibitors of human tyrosyl-DNA phosphodiesterase 1 (TDP1): qHTS in cells in absence of CPT | DT40 Tdp1-/- hTDP1 cells, no CPT, ATP luminescence, 48 h | Potency, µM (top dose mostly 46.2 µM), most hits filed as inhibitors | 420,000 tested, 15% active; also: nearly all actives have a fitted effect of over 55% in size
#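 A cellular qHTS used chicken DT40 cells lacking endogenous Tdp1 but carrying stably transfected human TDP1. Compounds were applied without camptothecin, and cell growth kinetics were judged by ATP-dependent luminescence after ≥48 hr.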
# IL-1B inflam inh = blocks inflammasome-driven IL-1 beta release; activity change, % at 57.5 µM; THP-1 LPS/ATP IL-1B secretion, AlphaLISA, 16 h; hits give low values; 360,000 tested, 4.7% active; AID 743279; in the data active = activity change below about -50%; inconclusive = mostly about -30% to -49%
#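 Secreted IL-1B measured by AlphaLISA bead assay after 16 h compound exposure of THP-1 cells; compounds (final up to 57.5 uM) added 1 h before LPS (250 ng/mL) and ATP (1.25 mM) stimulation; lower signal means less secretion.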
# Numbers stand for hits; - = inactive; ? = inconclusive; . = no result shown; [ ] = remark or other dose. The list is not random: actives were taken first. Their share in the collection is about 18%. Unless noted, calls follow the shape of the dose curve; as a rule, active = well fitted curve in the direction sought with a large enough effect; inconclusive = small, poorly fitted or top-dose-only effect, or another doubt; inactive = no such curve, though single readings can be large; an effect the other way counts as inactive or inconclusive.
SMILES,TGFb SMAD3 inh,HepG2 viability,DT40 TDP1 CPT,TDP1 block,DT40 TDP1 no CPT,IL-1B inflam inh
Cc1cc(C)c(C#N)c(SCc2nnc(-c3ccccc3[N+](=O)[O-])o2)n1,-,-,25.9µM,-,20.6µM,-
Fc1ccccc1CNc1nc(NCC2CC2)nc2ccsc12,?,-,15µM,.,16µM,-76
COc1ccc(C(=O)c2ccsc2N)cc1,-,-,-,.,-,-
COc1ccc(-c2nc3ccccn3c2NC2CCCCC2)cc1SC1CCCCC1,?,-,?,-,16µM,-75
COC(=O)CC1=COC2OCC3=CC[C@@H]1C32 (stereo partly drawn),.,.,.,-[21 µM],.,.
C/C=C/c1ccc(OCCCN2C(=O)NC(C)(C)C2=O)c(OC)c1,-,-,-,-,-,-
CN1OC[C@@H]2CN(C(=O)CCc3ccccc3)[C@H](c3cccc(-c4ccccc4)c3)C[C@@H]21,-,-,26µM,.,?,-
O=C1c2ccccc2C(=O)N1c1cccc(=O)[nH]1,.,.,.,-,.,.
CCCC(=O)N1CCCC1(C)C(=O)Nc1ccc2c(c1)CCN2C(C)=O (stereo not drawn),-,-,-,.,-,-
COc1cc2cnc(CCO[C@H]3CCCCO3)cc2cc1OC,-,-,-,-,-,-
CC(C)COC(=O)c1ccc2c(c1O)C(=O)c1ccccc1C2=O,-,-,?,-,23µM,-
CC1=C(C(=O)Nc2ccc(Cl)cc2)C(c2ccccc2)n2ncc(C(=O)Nc3ccccc3)c2N1 (stereo not drawn),?,-,21µM,-,15µM,.
C=CC(=O)Nc1cccc(CN2C(=O)N(c3cc(OC)cc(OC)c3)Cc3cnc(NCCCCN(CC)CC)nc32)c1,-,-,-,.,?,-60.3

# From PubChem BioAssay
